# Shown are actives, neighbours in structure and some others; about 2.8% of the full set was active somewhere.
# Pol eta inh-1 – blocks human DNA polymerase eta activity; Q9Y253; recombinant Pol eta, fluorescent DNA replication assay; Potency, µM (top dose mostly 114 µM), usual class: inhibitors; 390,000 tested, 1.2% active; AID 588591
#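 Pol eta (10 nM) was preincubated with compounds for 15 min at room temperature, after which fluorescent replication substrate (50 nM final) was added to start the reaction. Fluorescence was read kinetically at 0 and 10 min.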
# POLB inh – DNA polymerase beta (human) inhibition; 340,000 tested, 1.3% active; P06746; Potency, µM (series often up to 114 µM), usual class: inhibitors; Pol beta primer extension/strand displacement, fluorescence kinetic
#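 Curves were derived by four-parameter Hill fits of normalized qHTS data. The kinetic fluorescent primer-extension read was taken at 0 and 10 min after 50 nM substrate, following a 15 min room-temperature preincubation of 10 nM enzyme with compounds.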
# Pol iota inh – inhibitors of human DNA polymerase iota; Q9UNA4; Potency, µM (titrated, usually from 115 µM), usual class: inhibitors; Pol iota fluorescent replication assay, 10 min; 390,000 tested, 1% active
#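 Pol iota at 10 nM preincubated 15 min with compounds at room temperature; reaction started with fluorescent substrate, 50 nM final. Fluorescence read kinetically at 0 and 10 min; buffer-only wells as negative control.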
# WRN helicase inh – blocks human WRN helicase; Potency, µM (titrated, usually from 114 µM), most hits filed as inhibitors; WRN helicase unwinding, fluorescent forked duplex, kinetic; 360,000 tested, 0.46% active; AID 651768; further: nearly all actives have a fitted effect of over 55% in size
#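 Enzyme (20 nM final) and test compound sit together 15 min at room temperature before substrate addition. Substrate is a single-forked duplex oligonucleotide (100 nM) labelled with fluorophore and quencher, with 2 mM ATP; helicase unwinding raises red fluorescence, read kinetically.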
# Pol kappa inh-1 – blocks human DNA polymerase kappa activity | Q9UBT6 | purified Pol kappa, fluorescent DNA synthesis assay, 10 min | Potency, µM (top dose mostly 107 µM), usual class: inhibitors | 400,000 tested, 0.53% active | AID 588579
#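 10 nM Pol kappa preincubated 15 min at room temperature with compounds, then reaction started with substrate at 50 nM final. Fluorescence read kinetically at 0 and 10 min; buffer-only wells served as negative control.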
# PI5P4K alpha inh – inhibitors of human PI5P4K alpha; PI5P4Kalpha enzyme, ADP-Glo luminescence, 60 min; stronger effect = lower value; AID 652105; max response, %; 330,000 tested, 1.2% active; P48426; active means max response of -50% or lower; inconclusive means between -30% and -50%; inactive means -30% or higher; further: value at the top dose of about 77 µM
# Target sequence (P48426 whole entry, looked up): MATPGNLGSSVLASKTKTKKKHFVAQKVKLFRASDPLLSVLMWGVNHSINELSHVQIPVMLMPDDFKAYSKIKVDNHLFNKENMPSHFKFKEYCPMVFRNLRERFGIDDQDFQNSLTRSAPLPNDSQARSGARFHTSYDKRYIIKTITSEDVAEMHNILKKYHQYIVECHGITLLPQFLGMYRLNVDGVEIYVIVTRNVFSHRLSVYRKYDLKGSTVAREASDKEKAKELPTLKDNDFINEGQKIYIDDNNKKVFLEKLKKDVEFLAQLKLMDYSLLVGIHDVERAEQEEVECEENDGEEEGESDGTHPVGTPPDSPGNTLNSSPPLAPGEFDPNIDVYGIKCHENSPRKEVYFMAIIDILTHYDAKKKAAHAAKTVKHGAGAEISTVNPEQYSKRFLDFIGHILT
#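 Enzyme plus substrate dispensed, test compounds pinned in, then ATP (5 microM final) added. After 60 min at RT, ADP-Glo reagent 1 for 45 min and reagent 2 for 30 min preceded luminescence imaging.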
# PGK validate – TbPGK inhibition, hit validation. Potency, µM (highest dose often 57.5 µM), usual class: inhibitors. shares compounds with Pol kappa inh-1. 500 tested, 79% active. TbPGK coupled GAPDH assay, Kinase-Glo luminescence; further: nearly all actives have a fitted effect of over 65% in size
# POLI cherry-pick – Inhibitors of human DNA polymerase iota, confirmation. AID 720496. Pol iota primer extension, TAMRA/BHQ fluorescence. 1,500 tested, 77% active. Potency, µM, hits mostly inhibitors. shares compounds with Pol kappa inh-1
# GALK inh confirm – galactokinase (human) inhibition, confirmation; AID 2015; purified GALK, Kinase-Glo ATP depletion luminescence; shares compounds with Pol eta inh-1; Potency, µM (titrated, usually from 115 µM), usual class: inhibitors; 150 tested, 70% active
# GALK redox cs – redox cycling activity in phenol red-HRP assay. AID 2035. Phenol red-HRP H2O2 redox cycling, absorbance 600 nm. shares compounds with Pol eta inh-1. 150 tested, 40% active. Potency, µM (titrated, usually from 115 µM), hits mostly inhibitors
# HEK293 viability – counter-screen for GALK inhibitors: HEK293 cell cytotoxicity | shares compounds with Pol eta inh-1 | HEK-293 viability, ATP luminescence (CellTiter-Glo), 24/48 h | Potency, µM (series often up to 46.1 µM), usual class: inhibitors | 170 tested, 10% active | AID 2547
# Pol kappa inh-2 – Pol kappa (human) inhibition, cherry-pick confirmation | shares compounds with Pol eta inh-1 | purified Pol-kappa, fluorescent strand-displacement substrate | Potency, µM, most hits filed as inhibitors | 920 tested, 76% active
# Pol eta inh-2 – Pol eta (human) inhibition, cherry-pick confirmation. Pol eta primer extension, TAMRA/BHQ fluorescence, 10 min. 2,600 tested, 64% active. Potency, µM, hits mostly inhibitors. shares compounds with Pol eta inh-1
# A number is an active result; – = inactive; ? = inconclusive; · = not tested or not shown; ! = not active in a repeat; [ ] = dose if it differs, or a comment. Unless noted, the call rests on the fitted dose curve; in most records, active means well fitted curve in the direction sought with a large enough effect; inconclusive means small, poorly fitted or top-dose-only effect, or another doubt; inactive means no such curve, though single readings can be large; an effect the other way counts as inactive or inconclusive.
SMILES,Pol eta inh-1,POLB inh,Pol iota inh,WRN helicase inh,Pol kappa inh-1,PI5P4K alpha inh,POLI cherry-pick,Pol eta inh-2,others
O=C1C=C(N2CCOCC2)c2ccccc2C1=O,5.6µM,–,1.8µM,–,–,–,17,7.6,GALK inh confirm=8.4µM;GALK redox cs=4.7µM;HEK293 viability=14µM
O=C(O)COc1ccccc1C=NNc1ccc([N+](=O)[O-])cc1S(=O)(=O)Nc1ccc(Cl)cc1,22.4µM,·,?,?,–,?,84.4,47.8,Pol kappa inh-2=?
O=C(CSc1nnc(CNC(=O)c2ccccc2)o1)NCc1ccco1,–,–,–,–,–,–,·,·,
CC(C)(C)OC(=O)N1CCC(c2c(C(=O)NCc3ccc4c(c3)OCO4)cnn2-c2ccccc2Cl)CC1,–,–,–,·,–,·,·,·,
COC(=O)c1ccccc1NC(=O)NCc1ccc2c(c1)CCN2C(=O)c1ccccc1,–,–,–,·,–,·,·,·,
Cc1ccc(N=Nc2c(N)nn3c(N)c(C#N)c(C)nc23)cc1,?,22.4µM,?,–[11.6 µM],79.4µM,?,42.3,?,
CCc1ccc(S(=O)(=O)/N=C2\C=C(Nc3ccc(C(=O)O)cc3)C(=O)c3ccccc32)cc1,28.2µM,–,11.2µM,–[11.6 µM],–,–,18.9,21.3,GALK inh confirm=?;GALK redox cs=11.9µM;HEK293 viability=11.2µM;Pol kappa inh-2=?
N#Cc1ccccc1Cn1c(=O)n(-c2ccc(F)c(Cl)c2)c(=O)c2sccc21,–,–,–,·,–,·,·,·,
COc1ccccc1CNC(=O)c1ccc(CS(=O)(=O)c2ccccc2OC)o1,–,–,–,–,–,–,·,·,
CCN(CC)C(=S)SC1CCCCN(C(=O)c2ccccc2)C1=O (stereo unspecified),–,–,–,–,–,–,·,·,
O=C(CCCCCn1c(SCc2ccncc2)nc2ccccc2c1=O)NCc1ccco1,79.4µM,39.8µM,14.1µM,?,?,·,47.4,75.7,
COC(=O)c1ccc(OC(=O)c2cccnc2SC)cc1,–,–,–,–,–,–,·,·,
O=C(N/N=C\c1ccc(OC(=O)c2cccs2)cc1)c1ccc(Cl)cc1,3.16µM,3.16µM,?,–[11.6 µM],–,–,?,·,
COc1ccc(/C=N/NC(=O)c2cc(O)c(O)c(O)c2)cc1Cn1cc([N+](=O)[O-])cn1,2.82µM,0.562µM,3.16µM,8.91µM,3.98µM,-58.6,8.44,15.1,PGK validate=?
CCOC(=O)C1=C(C)N(CCCC(=O)O)C(=O)NC1c1ccccc1OS(=O)(=O)c1ccc([N+](=O)[O-])cc1 (stereo unspecified),–,·,–,–,–,?,·,·,
COc1ccc(NC(=O)c2cc3c(=O)n(C)c4ccccc4c3s2)cc1OC,?,?,–,–[11.6 µM],–,–,29.9,·,
O=C(COc1ccc2c(c1)OCO2)Nc1nccs1,–,–,–,–,–,?,·,·,PGK validate=?
CC(C)(C)n1ncc2c(=O)n(Cc3cccc(C(F)(F)F)c3Cl)cnc21,·,·,–,·,–,·,·,·,
Cc1cccc(N2CCN(c3ccc(NC(=O)c4ccccc4)cc3C(=O)O)CC2C)c1 (stereo unspecified),·,–,–,·,–,·,·,·,
O=C(N/N=C/C=C/c1ccccc1)c1cccnc1,–,–,–,–,–,–,·,·,
O=C(NCc1ccccc1)C1CCN(S(=O)(=O)c2ccc(Cl)cc2)CC1,–,–,–,–,–,–,·,·,
N/C(=N\OC(=O)c1ccc2ccccc2c1)c1ccccn1,–,–,–,–,–,–,·,·,PGK validate=?
O=C(NCc1ccco1)c1cccc2c1C(=O)c1ccc(/C=C/c3ccccc3)cc1S2(=O)=O,14µM,·,25µM,–[11.6 µM],?,-72,42,38,Pol kappa inh-2=19
Cn1ccsc1=NC(=O)c1ccc([N+](=O)[O-])o1,39.8µM,–,25.1µM,?,?,-59.9,33.6,42.6,
Fc1cc(F)c2nc(Nc3nc4cc5c(cc4s3)OCO5)sc2c1,2.82µM,?,?,28.2µM,?,–,?,·,
SMILES,Pol eta inh-1,POLB inh,Pol iota inh,WRN helicase inh,Pol kappa inh-1,PI5P4K alpha inh,POLI cherry-pick,Pol eta inh-2,others
CNc1nc(Sc2ccc(C)cc2)cc(C(F)(F)F)n1,–,–,–,–,–,·,·,·,
CCN1/C(=C/C(C)=C/c2sc3ccccc3[n+]2CC)Sc2ccccc21,39.8µM,35.5µM,31.6µM,17.8µM,?,-50.4!,·,·,PGK validate=?
CCOC(=O)C1=C(C)OC(N)=C(C#N)C1c1ccc(C)s1 (stereo unspecified),–,–,–,–,–,–,·,·,
COC(=O)c1cc(O)cc(OC)c1Oc1cc(C)cc(O)c1C(=O)O,3.55µM,3.16µM,12.6µM,20µM,11.2µM,?,13.4,12,PGK validate=1.03µM
O=C(NCc1ccccc1)c1nccnc1CO,–,–,–,–,–,–,·,·,
O=C(Nc1cccc(-c2nc3ccccc3s2)c1)c1cc(=O)c2ccccc2o1,?,?,–,–[11.6 µM],–,–,?,·,
Cc1ccc(S(=O)(=O)/N=C2\C=C(Nc3cccc(C(=O)O)c3)C(=O)c3ccccc32)cc1,31.6µM,?,3.98µM,–,–,–,75.2,47.8,
COc1ccc(C(=O)NC(C)c2cccnc2)cc1S(=O)(=O)N(C)Cc1ccccc1 (stereo unspecified),–,·,–,–,–,–,·,·,
CN(C)c1ccc2cc(S(=O)(=O)O)cc(O)c2c1,10µM,·,?,?,31.6µM,?,?,19,
Nc1cccc2cc(S(=O)(=O)O)ccc12,4µM,·,4µM,?,10µM,?,75,27,Pol kappa inh-2=19
CCCCNS(=O)(=O)c1ccc2nc(NC(=O)c3cccnc3)sc2c1,50.1µM,–,–,·,–,·,·,·,PGK validate=?

# High-throughput results (PubChem BioAssay)
